# In the library only some 21% were active in any assay of this set; here they are far more common.
# ELG1 repair inh – inhibitors of ELG1-dependent DNA repair in HEK293T cells; actives 2.3% (n = 330,000); Potency, µM (doses to about 46.1 µM), without a hit: at the highest dose activity change, negative = inhibition, hits mostly inhibitors; HEK293T ELG1-luciferase reporter, luminescence, 16 h; DNA damage induced by 5-fluorouridine; further: potency means the concentration at half of the fitted maximal effect; nearly all actives have a fitted effect of over 55% in size
#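 Luminescence from the luciferase reporter, measured 30 min after ONE-Glo reagent at room temperature, was the read-out. Beforehand, 2,000 cells per well were exposed for 16 hr at 37 °C to 5-fluorouridine together with compound or vehicle.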
# RORgamma inh – inhibitors of mouse ROR gamma transcriptional activity; Potency, µM (titrated, usually from 53.6 µM), for inactives: at the highest dose activity change, negative = inhibition, actives largely listed as inhibitors; actives 5.4% (n = 310,000); Drosophila S2 Gal4-RORgamma UAS-luciferase reporter, 20 h; P51450; further: potency means the concentration at half of the fitted maximal effect; nearly all actives have a fitted effect of over 60% in size
# Target sequence (P51450 whole entry, looked up, the tested form may be a part): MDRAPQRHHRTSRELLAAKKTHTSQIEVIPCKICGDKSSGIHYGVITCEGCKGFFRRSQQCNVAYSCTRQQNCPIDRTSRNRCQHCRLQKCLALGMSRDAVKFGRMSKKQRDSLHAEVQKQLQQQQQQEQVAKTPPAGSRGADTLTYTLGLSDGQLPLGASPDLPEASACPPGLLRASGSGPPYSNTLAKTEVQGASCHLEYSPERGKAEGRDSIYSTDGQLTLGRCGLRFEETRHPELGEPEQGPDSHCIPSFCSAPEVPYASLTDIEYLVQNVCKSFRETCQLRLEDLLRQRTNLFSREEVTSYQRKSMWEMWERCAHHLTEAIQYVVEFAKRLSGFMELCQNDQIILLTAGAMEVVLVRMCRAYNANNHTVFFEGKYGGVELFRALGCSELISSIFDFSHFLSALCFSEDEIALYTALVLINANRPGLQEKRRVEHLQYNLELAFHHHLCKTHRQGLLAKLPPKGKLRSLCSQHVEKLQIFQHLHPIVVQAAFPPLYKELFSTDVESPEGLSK
#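 A Gal4/UAS one-hybrid system in insect cells: metallothionein-promoter Gal4–ROR gamma fusion plus Photinus luciferase reporter. Copper sulfate 700 uM final, 20 hr ambient incubation, luminescent detection after 10 min with reagent.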
# DT40 TDP1 CPT – DT40-hTDP1 cell growth loss with CPT; actives 12% (n = 420,000); chicken DT40 Tdp1-/-;hTDP1 cells + 20 nM CPT, ATP luminescence, 48 h; Potency, µM (titrated, usually from 46.2 µM), for the others: top-dose activity change, negative = growth inhibition, hits mostly inhibitors; further: potency means the concentration at half of the fitted maximal effect; nearly all actives have a fitted effect of over 55% in size
#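 Chicken DT40 Tdp1-/- cells complemented with human TDP1, 400 cells/well, exposed to compounds plus 20 nM camptothecin for at least 48 h at 37 C; viability read as ATP content by CellTiter-Glo luminescence.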
# IL1B secr inh – blocks inflammasome-driven IL-1 beta release; THP-1 LPS/ATP IL-1B secretion, AlphaLISA, 16 h; active compounds read low; activity change, % at 57.5 µM; actives 4.7% (n = 360,000); AID 743279; in the data active means activity change below about -50%; inconclusive means mostly about -30% to -49%
#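 THP-1 cells pretreated 1 hr with compounds (up to 57.5 uM final), then stimulated with LPS (250 ng/mL final) plus ATP (1.25 mM final); secreted IL-1B measured by AlphaLISA after 16 hr, decreased signal indicating inhibition.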
# Gal4-VP16 FLuc – inhibits Gal4-VP16 luciferase reporter, ROR gamma counter-screen. Drosophila S2 Gal4-VP16 UAS-luciferase, luminescence, 20 h. Potency, µM (titrated, usually from 53.6 µM), without a hit: at the highest dose activity, negative = inhibition, most hits filed as inhibitors. actives 3.5% (n = 310,000). AID 2546;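 further: Gal4-VP16 expression switched on by copper sulfate through the metallothionein promoter; potency means the concentration at half of the fitted maximal effect; nearly all actives have a fitted effect of over 50% in size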
# DT40 TDP1 no CPT – qHTS for Inhibitors of human tyrosyl-DNA phosphodiesterase 1 (TDP1): qHTS in cells in absence of CPT. DT40 Tdp1-/- hTDP1 cells, no CPT, ATP luminescence, 48 h. Potency, µM (titrated, usually from 46.2 µM), without a hit: top-dose activity change, negative = growth inhibition, usual class: inhibitors. actives 15% (n = 420,000). AID 686978, 2013; further: potency means the concentration at half of the fitted maximal effect; nearly all actives have a fitted effect of over 55% in size
#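 A cellular qHTS used chicken DT40 cells lacking endogenous Tdp1 but carrying stably transfected human TDP1. Compounds were applied without camptothecin, and cell growth kinetics were judged by ATP-dependent luminescence after ≥48 hr.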
# Starred values were filed as active, the others as inactive; ? = inconclusive; . = no result shown; [ ] = remark or other dose. Unless noted, the call rests on the fitted dose curve; in most records, active means well fitted curve in the direction sought with a large enough effect; inconclusive means small, poorly fitted or top-dose-only effect, or another doubt; inactive means no such curve, though single readings can be large; an effect the other way counts as inactive or inconclusive. On the % scale 0 is the no-effect control and ±100 the full control effect.
SMILES,ELG1 repair inh,RORgamma inh,DT40 TDP1 CPT,IL1B secr inh,Gal4-VP16 FLuc,DT40 TDP1 no CPT
COc1ccccc1-c1nc2c(c(SCC(=O)Nc3ccc(C)c(C)c3)n1)Cc1c(CO)cnc(C)c1O2,.,.,16µM*,.,.,9.2µM*
CC(C)C(=O)N(c1cc2sc(=O)oc2c2ccccc12)S(=O)(=O)c1cccs1,-3%,22µM*,18µM*,-18,?,12µM*
COc1ccc2nc(SC(C)C(=O)NC3CCCC3)[nH]c2c1 (stereo unspecified),3%,.,?,6,.,-29%
COc1ccc(-c2csc3nc(C)nc(N4CCC(C)CC4)c23)cc1OC,?,7.1µM*,21µM*,9,11%[10 µM],18µM*
COCCNC(=O)/C(C#N)=C/c1ccc(-c2ccc(S(=O)(=O)N3CCOCC3)cc2)o1,16µM*,?,?,-12,0%,?
CC1CCc2c(sc(/N=C/N(C)C)c2C#N)C1 (stereo unspecified),?,?,?,-63*,10%,-20%
O=C(c1ccc(F)cc1)N1CCN(C(=O)c2ccc([N+](=O)[O-])cc2)CC1,12%,5%,-27%,-10,2%,-5%
CS(=O)(=O)c1ccc2nc(NC(=O)Nc3cccc(Cl)c3)sc2c1,?,?,16µM*,-81*,?,23µM*
Cc1cccc(C(=O)N[C@H](C(=O)OCC(=O)NC2CCS(=O)(=O)C2)C(C)C)c1 (stereo partly specified),17%,36%,2%,19,?,-18%
CC(C)NC(=O)N(C)C[C@H]1Oc2ncc(Br)cc2C(=O)N([C@H](C)CO)C[C@@H]1C,.,.,-3%,9,.,-10%
COc1ccc(C(=O)Nc2ncc(C)s2)cc1S(=O)(=O)N1CCOCC1,?,.,0%,71,.,13%
CCOc1cc(C=O)cc(Br)c1OCC(N)=O,1%,12%,5.8µM*,32,-7%,5.2µM*
Cc1ccc(C)c(N2CCN(S(=O)(=O)c3cc(-c4cc(C)no4)ccc3C)CC2)c1,.,.,?,.,.,16µM*
O=[N+]([O-])c1c(NCCCO)cc(N2CCN(Cc3ccc4c(c3)OCO4)CC2)c2nonc12,23µM*,5µM*,6.5µM*,-10,3.5µM*,5.8µM*
COc1ccccc1NC(=O)c1ccc(-c2nc(COc3ccc(C)cc3)c(C)o2)cc1,.,.,21µM*,.,.,18µM*
CC(OC(=O)c1ccc(S(=O)(=O)NCc2ccco2)cc1)C(=O)Nc1ccccc1 (stereo unspecified),9%,.,?,-7,.,-28%
NC(Cc1ccccc1)C(O)c1ccco1 (stereo unspecified),.,-8%,.,.,0%,.
Cc1nn(Cc2ccccc2Cl)c(C)c1C(=O)NC1=NCCS1,-25%,10µM*,0%,10,-1%,-15%
NC(=N\N=CCc1ccccc1)/C(N)=N/N=CCc1ccccc1,.,.,?,-21,.,?
Cc1ccc(S(=O)(=O)N(C)C)cc1NC(=O)c1ccccc1SCC(=O)N1CCCC1,-18%,.,-10%,-7,.,?
Cc1cccc(CS(=O)(=O)Cc2ccc(C(=O)NCc3cccnc3)o2)c1,-7%,-1%,-12%,10,-7%,-12%
CCc1ccc(C(=O)c2cn(CC(=O)Nc3ccc(F)c(F)c3)c3cc(OC)c(OC)cc3c2=O)cc1,.,.,21µM*,.,.,16µM*
COCCNC(=O)CCCn1c(SCC(=O)c2ccc(Br)cc2)nc2c(sc3ccccc32)c1=O,.,.,-5%,.,.,-3%
CCOc1ccc(-n2c(SCC(=O)NC)nnc2-c2ccco2)cc1,4%,-2%,8%,6,-8%,-2%
COc1cccc(OCCNS(=O)(=O)c2ccccc2[N+](=O)[O-])c1,0%,.,-1%,-2,.,0%
CCOc1ccccc1NC(=O)Cn1c(=O)n(Cc2nc(C)no2)c(=O)c2ccccc21,.,.,-10%,.,.,-19%
Cc1ccc(CNC(=O)Cc2ccc(-c3ccccc3)cc2)cc1,27%,-23%,1µM*,74,-5%,0.58µM*
